# Reference: PubChem BioAssay AID1851 (National Center for Advancing Translational Sciences (NCATS), 2009)
# Several values for one entry are separate records, joined by “and”; a condition that tells them apart may be missing. Identical values can stand only once. Out of some 16,000 compounds screened, about 5,800 (36%) were called active. Not shown: some 23% with an inconclusive outcome. The list shows a part of the results. Values without a mark were called inactive. Calls follow the shape of the dose curve; as a rule, active = well fitted curve in the direction sought with a large enough effect; inconclusive = small, poorly fitted or top-dose-only effect, or effect the other way; inactive = no such curve, though single readings can be large or run the other way.
# Target: Cytochrome P450 2C19 (Homo sapiens) (UniProt P33261)
# Assay: Cytochrome panel assay with activity outcomes
# Conditions: recombinant CYP, pro-luciferin dealkylation, luminescence, p450-cyp2c19; series mostly up to 57.1 µM
# % is scaled to controls: 0 for no effect and ±100 for the full control effect.
# Chain of Cytochrome P450 2C19 (Homo sapiens) (P33261 whole entry, looked up): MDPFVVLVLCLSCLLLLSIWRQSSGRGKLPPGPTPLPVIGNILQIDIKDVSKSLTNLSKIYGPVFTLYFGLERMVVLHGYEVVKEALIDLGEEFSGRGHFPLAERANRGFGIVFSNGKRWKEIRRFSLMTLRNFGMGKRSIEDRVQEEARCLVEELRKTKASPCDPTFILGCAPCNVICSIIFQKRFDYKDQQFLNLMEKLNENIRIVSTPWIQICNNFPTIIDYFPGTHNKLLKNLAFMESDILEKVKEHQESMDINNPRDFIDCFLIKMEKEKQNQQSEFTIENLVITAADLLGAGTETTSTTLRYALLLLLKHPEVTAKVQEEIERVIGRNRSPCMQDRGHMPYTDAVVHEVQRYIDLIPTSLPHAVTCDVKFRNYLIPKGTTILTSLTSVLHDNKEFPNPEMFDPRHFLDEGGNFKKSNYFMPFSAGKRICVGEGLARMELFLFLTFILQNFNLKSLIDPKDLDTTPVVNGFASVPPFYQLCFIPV
SMILES,AC50,"activity, negative = inhibition"
O=C(NCCCN1CCN(C2CCCCC2)CC1)Nc1ccccc1C(F)(F)F,inactive,–
COC(=O)N[C@H](c1ccccc1)[C@@]1(C)C[C@@H]1[C@@H](C)C(=O)Nc1ccc2ccccc2c1,3.16 µM (active),–
O=C(NC1CCCC1)C(c1ccsc1)N(Cc1ccccc1)C(=O)Cc1cccs1 (stereo unspecified),5.01 µM (active),–
CNC(=O)[C@H]1O[C@H](n2cnc3c(NCc4cccc(I)c4)ncnc32)[C@@H](O)[C@@H]1O,inactive,–
Cc1ccc(C)c(-c2nn(-c3cc(N4CCN(CCO)CC4)ccc3[N+](=O)[O-])c(=O)c3ccccc23)c1,inactive,–
CCOc1ccc(NC(=O)C(=O)NCC2CCCN2CC)cc1 (stereo unspecified),inactive,–
CN1CCc2cc(Cl)c(O)cc2[C@H](c2ccccc2)C1,inactive,–
CCc1ccc(OCC(=O)NC(=S)Nc2ccc(F)cc2)c(Br)c1,8.91 µM (active),–
CCCSc1nc(SCC(=O)NCc2ccccc2)c2c3c(sc2n1)COC(C)(CC)C3 (stereo unspecified),11.2 µM (active),–
CCCCOc1ccc(/C=C/C(=O)NCCc2nc3ccccc3[nH]2)cc1,3.98 µM (active),–
CN(Cc1cccc2ccccc12)Cc1cccc2ccccc12,1.58 µM (active),–
CC(C)CN(CC(C)C)C1=N/C(=C\c2ccco2)C(=O)N1c1ccccc1,2.82 µM (active),–
Cc1ccccc1C(=O)NC(C)c1ccc2c(c1)CCCC2 (stereo unspecified),2.82 µM (active),–
Cc1ccc(C(CC(N)=O)c2ccco2)cc1 (stereo unspecified),14.1 µM (active),–
CC(=O)Nc1cc(S(=O)(=O)Nc2ccccc2)c(C)cc1C,25.1 µM (active),–
CC1(C)CC(NC(=O)c2ccc3c(c2)OCO3)CC(C)(C)N1,inactive,–
O=C(O)C1CCC(=O)N(C2CC2)C1c1ccccc1 (stereo unspecified),inactive,–
COc1ccc(CNc2cc(-c3ccccc3OC)ncn2)c(OC)c1,2 µM (active),–
O=C1c2ccccc2C(=O)C1c1ccccc1,–,-10.9% [at 25.6 µM]
NNC(=O)CNc1cccc(Br)c1,–,-2.2% [at 11.4 µM]
CC(=O)NCCNc1nc(-c2ccccc2C)nc2ccccc12,inactive,–
COc1ccc(S(=O)(=O)N2CCc3ccccc3C2)cc1OC,0.447 µM (active),–
O=C(NCc1ccco1)c1ccccc1NS(=O)(=O)c1ccc(Br)s1,1.58 µM (active),–

SMILES,AC50,"activity, negative = inhibition"
COc1ccc(S(=O)(=O)N2CCCN(CCC(=O)Nc3cccc(C(F)(F)F)c3)CC2)cc1,2.51 µM (active),–
Oc1ccc([C@@H]2CNCc3sccc32)cc1O,inactive,–
CCCc1nc2ccccc2c(C(=O)OCC(=O)Nc2cccc(S(=O)(=O)N3CCOCC3)c2)c1CC,3.55 µM (active),–
O=C(NCCCN1CCc2ccccc2C1)C1CCN(S(=O)(=O)N2CCCC2)CC1,inactive,–
O=C(c1cccc(F)c1)N1CCC2(CC1)CN(C(c1ccccc1)c1ccccc1)C2,inactive,–
COc1ccc(/C=N/n2c(C)nnc2C)c(OC)c1,inactive,–
ON(CCc1ccccn1)Cc1ccccc1,–,-32.5% [at 11.4 µM]
Nc1nc(Cl)cc(N2CCOCC2)n1,inactive,–
CCOc1ccccc1NC(=O)CN1CCC(NC(=O)c2ccccc2)CC1,1 µM (active),–
CS(=O)(=O)Nc1cccc(-c2nc(NCCN3CCOCC3)c3ccccc3n2)c1,inactive,–
O=C(c1ccco1)N1CCC2(CCCN(Cc3ccncc3)C2)CC1,10 µM (active),–
CCNC(=S)NNC(=O)CCn1c2ccccc2c2ccccc21,5.01 µM (active),–
CC(=O)NC(Cc1ccc(F)cc1)C(=O)O (stereo unspecified),inactive,–
Clc1ccccc1-c1ccc2ncnc(NC3CCNCC3)c2c1,3.98 µM (active),–
Cc1ccc(C(=O)N/N=C/c2sc(=O)n(Cc3cccc(C(=O)O)c3)c2Cl)cc1,inactive,–
COCCn1c(=O)c(-c2cccs2)nc2cnc(N3CCN(C)CC3)nc21,inactive,–
Cc1cc(C(F)(F)F)n2nc(-c3cnn(C)c3C(F)(F)F)cc2n1,2.82 µM (active),–
Cc1cc(Cc2cc(C)cc(C(C)(C)C)c2O)c(O)c(Cc2cc(C)cc(C(C)(C)C)c2O)c1,3.16 µM (active),–
CCOC(=O)N/N=C1/C[C@@H](O)[C@@H](O)[C@@H]2[C@@H]3C(=O)N([C@@H](C)c4ccccc4)C(=O)[C@H]3CC[C@H]12,–,12.9% [at 11.4 µM]
CC12c3ccccc3C(c3ccccc31)C1C(=O)N(Cc3cccnc3)C(=O)C12 (stereo unspecified),1.26 µM (active),–
CCOc1cc2[nH]c(=O)n(CCC(=O)NCc3ccc(OC)cc3)c(=O)c2cc1OCC,inactive,–
C[N+]1(C)CCc2cc(O)c(O)cc2[C@H]1Cc1ccc(O)c(O)c1,–,26.9% [at 11.4 µM]
CS(=O)(=O)N1CCC2(CC1)CN(c1cccc(-c3ccccc3)c1)C2,inactive,–

SMILES,AC50,"activity, negative = inhibition"
Cn1c(=O)n2n(c1=O)[C@H]1[C@H](O)[C@H]3O[C@@H]3/C(=N/OC[C@@H](O)COCc3ccco3)[C@@H]1CC2,–,-21.1% [at 11.4 µM]
CCc1cc2c(nc1CC)CCN(CC/C(C)=N/O[C@@H](C)c1cn([C@H](CO)Cc3ccccc3)nn1)C2,–,-17.2% [at 11.4 µM] and -16.8% [at 11.4 µM]
Cc1ccc(NC(=O)CSCC(=O)Nc2ccc(N3CCOCC3)c(Cl)c2)cc1,14.1 µM (active),–
CCOC(=O)c1nc2sc(C)c(C)c2c(=O)[nH]1,10 µM (active),–
O=C(O)c1nc(-c2ccccc2)[nH]c1C(=O)O,3.16 µM (active),–
C[N+](C)(C)CCCSc1nc2ccccc2[nH]1,–,32.5% [at 11.4 µM]
O=[N+]([O-])c1cccnc1N1CCOCC1,inactive,–
CCCn1nc2cc(C(=O)NC3CCCc4ccccc43)ccc2c1OCC (stereo unspecified),28.2 µM (active),–
CC[N+](C)(CC)CCC[n+]1c(-c2ccccc2)c2cc(N)ccc2c2ccc(N)cc21,1.58 µM (active),–
Cn1cc(-c2nc3cnc(N4CCNCC4)nc3n(Cc3ccc(F)cc3)c2=O)c2ccccc21,7.94 µM (active),–
COc1cc(-c2ccc(N=Nc3ccc4c(S(=O)(=O)O)cc(S(=O)(=O)O)c(N)c4c3O)c(OC)c2)ccc1N=Nc1ccc2c(S(=O)(=O)O)cc(S(=O)(=O)O)c(N)c2c1O,3.98 µM (active),–
O=C(c1ccccc1)c1ccc(OCC(O)CN2CCN(Cc3ccccc3)CC2)cc1 (stereo unspecified),4.47 µM (active),–
CN1CCN(CC(=O)N2c3ccccc3C(=O)Nc3cccnc32)CC1,inactive,–
O=[N+]([O-])c1ccc(C2=Nn3c(nnc3-c3ccc(Cl)cc3)SC2)o1,2.51 µM (active),–
COc1ccc(-c2csc(N3C(=N)SCC3=O)n2)cc1,inactive,–
C/C(CCN1CCCCc2nc(C)c(C)cc21)=N\O[C@@H](C)CN1CCCc2nc(C)c(C)cc21,–,25.7% [at 11.4 µM]
O=C(Nc1nc(-c2ccccc2)cs1)c1ccc(Br)o1,14.1 µM (active),–
O=[N+]([O-])c1ccc(/C=N/n2c(COc3ccccc3)n[nH]c2=S)cc1,11.2 µM (active),–
FC(F)(F)c1ccccc1-c1nccc(NCc2cccs2)n1,2 µM (active),–
COCCn1c(=O)c(-c2cn(C)c3ccccc23)nc2cnc(N3CCNCC3)nc21,inactive,–
C=CCN1CCc2c(cc(O)c(O)c2Cl)[C@H](c2ccccc2)C1,inactive,–
CCOC(=O)c1[nH]c2cc(OC)c(OC)cc2c1NC(=O)c1ccc2c(c1)OCO2,inactive,–
Fc1ccc(Nc2nc(-c3ccoc3)nc3ccccc23)cc1,inactive,–

SMILES,AC50,"activity, negative = inhibition"
NS(=O)(=O)c1ccc(N=Nc2nc3[nH]c(=O)[nH]c(=O)c3[nH]2)cc1,–,-0.933% [at 11.4 µM]
COc1ccc(C(C(=O)NC2CCCC2)N(C(=O)c2snc(-c3ccc(F)cc3)c2N)c2ccc(F)cc2)cc1 (stereo unspecified),inactive,–
O=C(N/N=C/c1ccc(OCc2ccccc2)cc1)c1cccs1,2.51 µM (active),–
Cc1cc(C2CCCCC2)n(O)c(=O)c1,–,-32.4% [at 25.6 µM]
C/C(=N\Nc1nc(N)cc(Cl)n1)c1cccc([N+](=O)[O-])c1,inactive,–
C/C(=N\N=C1\NC(=O)CC(C(=O)O)S1)c1cccs1 (stereo unspecified),inactive,–
Nc1ccc(N=Nc2c(S(=O)(=O)O)cc3ccccc3c2S(=O)(=O)O)cc1,–,1.46% [at 11.4 µM]
CN(C)CCCNC(=O)c1cc2c3ccccc3n(C)c2s1,inactive,–
CCNc1ncc2nc(C)c(=O)n(C)c2n1,inactive,–
FC(F)(F)c1cc(CN2CCC3(CCNCC3)CC2)cc(C(F)(F)F)c1,inactive,–
Cc1ccc(C(=O)NN2CCOCC2)cc1,inactive,–
COc1ncc2nc(-c3cccs3)c(=O)n(Cc3ccc(F)cc3)c2n1,inactive,–
COc1ccc(NC(C)=O)cc1NC(=O)CN1CCN(CC(=O)Nc2ccccc2Cl)CC1,7.94 µM (active),–
O=C(c1cccc(F)c1)N1CCC2(CCN(Cc3cc(C(F)(F)F)cc(C(F)(F)F)c3)CC2)CC1,inactive,–
CCCCN=c1sc(C(=O)OC)cc(=O)n1CCCC,2.24 µM (active),–
COc1cccc(NC(=S)N(CCc2nc3cc(C)c(C)cc3[nH]2)Cc2cccnc2)c1,3.98 µM (active),–
Cn1c(=O)[nH]c(=O)c2c1nc(CN(Cc1ccccc1)Cc1ccccc1)n2CCN1CCOCC1,14.1 µM (active),–
CC(C)c1ccc(CNc2cc(N3CCCC3)ccc2[N+](=O)[O-])cc1,1.78 µM (active),–
CCN1C(=O)[C@H]2[C@H]3[C@H](O)[C@H](O)C/C(=N/NC(=O)OCc4ccccc4)[C@H]3CC[C@@H]2C1=O,–,-7.17% [at 11.4 µM]
Cc1cccc(-c2nnc(SCc3ccccc3)o2)c1,11.2 µM (active),–
COc1ccc(CNc2ncnc3ccc(-c4ccccc4C#N)cc23)c(OC)c1,inactive,–
Cc1ccc2c(c1)N(CC(=O)NCc1cccs1)C(=O)C(C)O2 (stereo unspecified),2.51 µM (active),–
